Data on 5 compounds can be found in PubChem BioAssay (NCI).

A short description of this assay: NCI Yeast Anticancer Drug Screen. Data for the rad50 strain (AID 155).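 Also: 0% = growth of vehicle-only cultures of the same strain.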 Conditions: S. cerevisiae rad50 strain growth inhibition, hits give high values. On the procedure: Growth inhibition of yeast strains with defined genetic alterations is measured as a screen for potential anti-cancer activity. Selected strains with alterations in DNA damage repair or cell cycle control were exposed to compounds and growth inhibition was measured relative to vehicle treated controls. The strain used in this assay is rad50

Setting [1] is: at 5.0 µM (retest, dose inferred, filed as 0.5).
Where [2] appears, read: at 50.0 µM (retest, dose inferred, filed as 5.0).

Compounds without any hit were thinned out: in the full panel of roughly 79,000, 15% have a hit. Values without a mark were called inactive. Activity calls are given as the source filed them. Rule as the data show it: active = growth inhibition above about 70%; inactive = the rest.

In the case of `CCCCOC(=O)N[C@H]1CCc2cc(OC)c(OC)c(OC)c2-c2ccc(SC)c(=O)cc21`, the growth inhibition runs as follows: (at 1.2 µM) 1%; (at 3.7 µM) 6%; under setting [1], -15%; (at 11.0 µM) 14%; (at 33.0 µM) 51%; under setting [2], 52%. Moreover, the growth inhibition reads like this: (at 50.0 µM) 82.5% (active); (at 100.0 µM) 81% (active).

For the compound `CN(N=O)N1C(=O)SCC(c2ccccc2)(c2ccccc2)C1=O`, the growth inhibition is, setting by setting: (at 1.2 µM) 3%; (at 3.7 µM) 4%; under setting [1], -26%; (at 11.0 µM) 13%; (at 33.0 µM) 11%; under setting [2], 66%. For the same compound, the growth inhibition by setting is: (at 50.0 µM) 56%; (at 100.0 µM) 37%.

Consider `COc1ccc2ccc3ccccc3c2c1C=O`, for which the growth inhibition (at 1.2 µM) is 0%; the growth inhibition (at 3.7 µM) is 23%; the growth inhibition under setting [1] is 9%; the growth inhibition (at 11.0 µM) is 28%; the growth inhibition (at 33.0 µM) is 6%; the growth inhibition under setting [2] is 64%. In addition, the growth inhibition (at 50.0 µM) is 49% and the growth inhibition (at 100.0 µM) is 79% (active).

`N#CN=Nc1cc(Cl)c(N=NC#N)cc1Cl`: the growth inhibition (at 1.2 µM) is -15%; the growth inhibition (at 3.7 µM) is -8%; the growth inhibition under setting [1] was -22%; the growth inhibition (at 11.0 µM) is -7%; the growth inhibition (at 33.0 µM) was 3%; the growth inhibition under setting [2] was 64%. Besides, the growth inhibition reads like this: (at 50.0 µM) 83.8% (active); (at 100.0 µM) 55%.

Regarding `COc1ccc(/C=C/C(=O)C(C)(C)Br)cc1`, the growth inhibition runs as follows: (at 1.2 µM) 41%; (at 3.7 µM) 74% (active); under setting [1], 75% (active); (at 11.0 µM) 88% (active); (at 33.0 µM) 93% (active); under setting [2], 96% (active). For the same compound, the growth inhibition is, setting by setting: (at 50.0 µM) 94.5% (active); (at 100.0 µM) 96% (active).
